Screening results deposited in PubChem by National Center for Advancing Translational Sciences (NCATS).
BRCA1 expr act – increases BRCA1 expression; MCF7-BRCA1-FFLuc reporter, luminescence, 48 h; response scale: scaled: vehicle 0%, 10 µM genistein 100%; Potency, µM (series often up to 46.1 µM), most hits filed as activators; 380,000 compounds, 1.1% hits; AID 624202; note: nearly all actives have a fitted effect of over 80% in size
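Luminescence from a BRCA1-driven firefly luciferase in MCF7 cells was read after 48 h compound exposure at 37 C. Data normalized against DMSO and a 10microM genistein activation control, then curve-fitted across the titration.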
PTHR1 agonist – activates the human parathyroid hormone receptor PTHR1 | HEK293 GP2 PTHR1 cells, GloSensor cAMP luminescence, 1 h | Potency, µM (top dose mostly 115 µM), most hits filed as activators | 410,000 compounds, 0.075% hits | AID 743266; note: nearly all actives have a fitted effect of over 55% in size
Target sequence (Q03431 whole entry, looked up): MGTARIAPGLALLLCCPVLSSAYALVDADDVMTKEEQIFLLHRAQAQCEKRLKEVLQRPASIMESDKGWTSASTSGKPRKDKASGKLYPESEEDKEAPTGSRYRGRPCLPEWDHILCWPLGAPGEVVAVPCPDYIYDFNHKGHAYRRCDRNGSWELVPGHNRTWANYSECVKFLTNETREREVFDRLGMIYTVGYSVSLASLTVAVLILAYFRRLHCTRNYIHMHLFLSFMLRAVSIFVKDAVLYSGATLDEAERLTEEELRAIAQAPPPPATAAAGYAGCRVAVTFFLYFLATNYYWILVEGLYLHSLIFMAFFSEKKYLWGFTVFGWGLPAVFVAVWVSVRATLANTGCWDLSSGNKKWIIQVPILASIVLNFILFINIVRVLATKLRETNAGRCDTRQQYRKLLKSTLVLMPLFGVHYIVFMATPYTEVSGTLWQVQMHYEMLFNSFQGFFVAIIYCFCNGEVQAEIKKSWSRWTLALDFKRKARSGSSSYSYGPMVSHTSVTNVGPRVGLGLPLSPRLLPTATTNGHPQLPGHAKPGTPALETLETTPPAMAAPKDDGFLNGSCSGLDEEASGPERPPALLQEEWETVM
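HEK-293-derived GP2 cells expressing PTHR1 and a GloSensor cAMP reporter, 3,000/well, plated overnight, given luciferin plus IBMX (each 0.5 mM as added) for 1 h at 37 °C, then compound for 1 h at 37 °C. Luminescence was read after 15 min at room temperature.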
RGS4 inhibitor – blocks human RGS4-accelerated GTP hydrolysis; P49798; Transcreener GDP fluorescence polarization, RGS4-accelerated GTP hydrolysis; Potency, µM (series often up to 114 µM), most hits filed as inhibitors; 390,000 compounds, 0.039% hits; note: nearly all actives have a fitted effect of over 75% in size
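MLSMR compounds (23 nl, pin-transferred) preincubated 10 min at room temperature with a 500nM (2x) first reagent, then RGS4 at 900nM (2x) plus Transcreener GDP mix added; fluorescence polarization (620/688 nm) read before and after 90 min at 30 °C.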
B2AR arrestin – agonists driving beta-arrestin recruitment to human beta2-adrenergic receptor | P07550 | Potency, µM (doses to about 46.1 µM), actives largely listed as activators | beta-arrestin recruitment to beta2AR, cell-based reporter | 330,000 compounds, 0.02% hits | AID 492947; note: nearly all actives have a fitted effect of over 65% in size
D3 ag – agonists of human D3 dopamine receptor. P35462. D3R DiscoveRx beta-arrestin cells, luminescence, 90 min. max activation, %. 410,000 compounds, 0.58% hits; in the data active = max activation above about 30%
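Cells at 1500/well, incubated overnight, then treated with pinned compounds (dopamine as control) for 90 min at 37 degrees C. DiscoveRx reagent added for 30 - 60 minutes at room temperature; luminescence read.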
D3 antag – antagonists of human D3 dopamine receptor; P35462; AID 652054; max response, negative = inhibition, %; 360,000 compounds, 2.5% hits; D3R cells, DiscoveRx beta-arrestin luminescence, antagonist mode; active compounds read low; in the data active = max response below about -50%; inconclusive = no clear call, values can overlap the other calls
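Cells expressing the human receptor were seeded at 1500 cells/well, incubated overnight at 37 degrees C in 5% CO2, then exposed to library compounds with dopamine controls for 90 minutes at 37 degrees C before luminescent detection.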
Large screens that a line does not name were inactive; ! = repeats disagree. Shown are actives, neighbours in structure and some others; about 3.7% of the full set was active somewhere. Unless noted, calls come from the whole dose curve; as a rule, active = well fitted curve in the direction sought with a large enough effect; inconclusive = small, poorly fitted or top-dose-only effect, or another doubt; inactive = no such curve, though single readings can be large; an effect the other way counts as inactive or inconclusive.

CC(=O)c1cc(C)ccc1OC(=O)CCN1C(=O)C2C3c4ccccc4C(c4ccccc43)C2C1=O (stereo not drawn)	D3 ag 37.8
Cc1ccc(N/N=C/c2ccc3c(c2)OCCO3)cc1Cl	BRCA1 expr act 3.2µM
CCOc1ccc(NC(=O)CSc2nc3cc(C(=O)NCC4CCCO4)ccc3c(=O)n2CC2CCCO2)cc1 (stereo not drawn)	none (no result: RGS4 inhibitor, B2AR arrestin)
COc1ccc(-c2[nH][nH]c(=O)c2NC(=O)c2ccc(C)cc2)cc1	D3 antag -85 (no result: RGS4 inhibitor, B2AR arrestin)
Cc1ccc(COc2ccsc2-c2n[nH]c(=S)n2C)cc1	none
COC(=O)CSCC(=O)Nc1nnc(-c2cccc(C)c2)s1	none
C=CC[C@@H](CC(=O)N[C@@H](CO)Cc1ccccc1)C(=O)N[C@H](COC(=O)[C@@H](CC=C)Cc1ccc(F)cc1)C(C)(C)C	none
CCC1CCCN1Cn1cnc2c([nH]c3ccc(OC)cc32)c1=O (stereo not drawn)	D3 antag -73
CC1(C(=O)NCc2ccccc2)Cc2c(-c3ccc(C(N)=O)cc3)ccnc2O1 (stereo not drawn)	D3 ag 58.5, D3 antag inconclusive (no result: RGS4 inhibitor, B2AR arrestin)
CC1CCC/C(=N\Nc2ccc(Cl)c(C(=O)O)c2)C1 (stereo not drawn)	BRCA1 expr act 5µM
O=C1CC(c2ccccc2)=NN1c1nc(-c2ccccc2)cs1	D3 ag 47.4
CN(C)c1ccc(NC(=S)Nc2ccc3c(c2)c(=O)n(C)n3-c2ccc(C(C)(C)C)cc2)cc1	D3 antag -54 (no result: RGS4 inhibitor, B2AR arrestin)
O=C1C2C3c4ccccc4C(c4ccccc43)C2C(=O)N1c1nc(-c2ccccc2)cs1 (stereo not drawn)	none
Cn1c(NCc2cccnc2)nc2cc(-c3ccc(C(=O)N4CCOCC4)cc3)sc2c1=O	D3 antag -78 (no result: RGS4 inhibitor, B2AR arrestin)
CCCCN(CCCC)c1ccc(C(=O)c2ccccc2C(=O)O)c(O)c1	D3 antag -81
O=C(NCCCN1CCN(Cc2ccccc2Cl)CC1)Nc1ccccc1	none
COc1ccc(NC(=S)NCCN2CCC(C)CC2)cc1Cl	RGS4 inhibitor inconclusive
O=C(O)c1cccc(Nc2c([N+](=O)[O-])c(=O)oc3ccccc23)c1	BRCA1 expr act inconclusive
CCOc1ccc(NCc2cccn2-c2nnc(N3CCC(C(=O)NCc4ccccc4Cl)CC3)s2)cc1	none (no result: BRCA1 expr act, B2AR arrestin, D3 antag)
Cc1ccc(C(c2nnnn2Cc2cccs2)N2CCN(C(=O)c3ccco3)CC2)cc1 (stereo not drawn)	D3 antag -52
Cc1cc(/C=N/NC(N)=S)c(C)n1-c1ccc(Br)cc1	RGS4 inhibitor inconclusive, B2AR arrestin inconclusive, D3 antag -67
Cc1ccc2nc(SCC(=O)N3CCOCC3)[nH]c2c1	BRCA1 expr act inconclusive
CCCCS/C(N)=N/N=C/c1cc(C)ccc1O	B2AR arrestin inconclusive, D3 antag -55
O=C1c2cccnc2C(O)N1Cc1ccc(F)cc1 (stereo not drawn)	PTHR1 agonist inconclusive, D3 antag -66
CCCC(=O)OCCNc1cc(Sc2nc3ccccc3[nH]2)c2nonc2c1[N+](=O)[O-]	RGS4 inhibitor inconclusive, D3 antag -83
COC(=O)C1=CO[C@@H](OC2OC(CO)C(O)C(O)C2O)[C@@H]2[C@@H](C)[C@@H](O)C[C@H]12 (stereo partly drawn)	none (no result: B2AR arrestin)
O=C(CCN1CCc2ccccc2C1)Nc1ccccc1	D3 antag -73.2
COc1ccc(C(=O)N2CCCC(c3nc(-c4ccc(C)o4)no3)C2)cc1OC (stereo not drawn)	none
C=CCN1CCCC1CNC(=O)c1cc2[nH]nnc2cc1OC (stereo not drawn)	D3 antag -81
O=C(OCc1ccccc1)N1CCC2CC1c1cc(-c3ccccc3)ccc12 (stereo not drawn)	none (no result: B2AR arrestin)
COc1ccc(S(=O)(=O)N[C@H]2CC[C@H](CCNC(=O)c3ccccc3F)O[C@@H]2CO)cc1	none (no result: BRCA1 expr act, RGS4 inhibitor, B2AR arrestin)
C=CCNC(=S)N/N=C(\C)c1ccccn1	BRCA1 expr act inconclusive, D3 antag -90
Cc1cc(=O)[nH]c(N=N/C(=N/Nc2ccccc2C)c2ccccc2)n1	D3 antag inconclusive
CC[C@@]12C(=O)N(c3cccc(C)c3)C(=O)N1[C@H](c1ccc(OC)cc1)[C@@H]1C(=O)N(C(C)(C)C)C(=O)[C@@H]12	none
Cc1occc1-c1nnc(SC(C)C(=O)Nc2ccccc2F)o1 (stereo not drawn)	none
CC(C)(C)c1ccc2c(c1)C(=O)c1ccccc1C2=O	none
OC(COc1cccc2ccccc12)CN1CCN(c2cccc(Cl)c2)CC1 (stereo not drawn)	D3 ag 45
CC(OCC(O)CN(C)Cc1nc2ccccc2c(=O)[nH]1)c1ccc(Cl)cc1 (stereo not drawn)	none
CC[C@H](NC(=O)/C=C/[C@H]1O[C@@H](n2cc(C)c(=O)[nH]c2=O)C[C@@H]1O)c1ccccc1	none (no result: RGS4 inhibitor, B2AR arrestin)
CCOC(=O)Cc1csc(NC(=O)CSc2nccn2C)n1	none
CC(=O)Nc1ccc(NC(=O)C2(C)Cc3c(-c4ccccc4)ccnc3O2)cc1 (stereo not drawn)	D3 antag -112.5 (no result: RGS4 inhibitor, B2AR arrestin)
CCOc1cccc(NC(=O)CSc2nc(C)c3c(c2C#N)CCCC3)c1	none
COc1ccccc1N1CCN(Cc2ccc(C(=O)O)cc2)CC1	RGS4 inhibitor inconclusive
CC(C)OC(=O)CSc1nnc(-c2ccc(Cl)cc2Cl)o1	BRCA1 expr act inconclusive
Cn1c(-c2sccc2OCc2ccccc2)n[nH]c1=S	D3 antag -54
O=c1c2ccccc2oc2cc(NCCCN3CCOCC3)ccc12	BRCA1 expr act 5.6µM
CCN(C/C=C/c1ccccc1OC)Cc1ccccc1	D3 antag -82
O=C(COc1ccccc1F)Nc1nnc(S(=O)(=O)N2CCCCCC2)s1	none (no result: BRCA1 expr act, B2AR arrestin, D3 antag)
O=C1Nc2ccc(Cl)cc2C(=O)C1(F)c1ccccc1 (stereo not drawn)	D3 ag 37
S=C(Nc1ccccc1Cl)N1CCCCC1	none
CCOC(=O)c1cccc(NC(=O)CN(C)S(=O)(=O)c2cnc[nH]2)c1	none
COc1ccc(CC(C)N2CCN(c3ccccc3)CC2)cc1OC (stereo not drawn)	PTHR1 agonist inconclusive, D3 antag -147
Cc1nc(SCC(=O)N2c3ccccc3Sc3ccccc32)n[nH]1	D3 antag -56.7
C(=NOCc1ccccc1)c1ccccn1	BRCA1 expr act 10µM (no result: RGS4 inhibitor, B2AR arrestin)
COc1cc(C(=O)Nc2nc3ccc(S(C)(=O)=O)cc3s2)cc(OC)c1C	none
COc1ccccc1N1CCN(CC(=O)Nc2cccc(F)c2)CC1	none
